In PubChem BioAssay (NCATS) one finds AC50, outcome and Potency data, which are given here for 26 molecules.

Records with an inconclusive call do not appear. A call without a number means that no potency is given here. Activity calls are given as the source filed them.

Assay in the first assay: not given
As to conditions: Ebola virus entry cell assay, ratio channel.
One may read the AC50 as the midpoint of the concentration-response curve, whichever way the signal moves. Turning to `CC/C(=C(\c1ccccc1)c1ccc(OCCN(C)C)cc1)c1ccccc1`, the concentration at half-maximal activity (AC50) is 1.26 µM (active).
Same read-out and setting: the same measure for `COc1cc2ncnc(Nc3ccc(F)c(Cl)c3)c2cc1OCCCN1CCOCC1`: 15.8 µM (active).
With `CC(=O)O[C@]1(C(C)=O)CC[C@H]2[C@@H]3C=C(Cl)C4=CC(=O)[C@@H]5C[C@@H]5[C@]4(C)[C@H]3CC[C@@]21C`, the outcome was inactive.
As for `CCCNCC(O)COc1ccccc1C(=O)CCc1ccccc1` (stereo not given), the AC50 is 8.91 µM (active).
Regarding `CN1CCN(C2=Nc3cc(Cl)ccc3Nc3ccccc32)CC1`, the result was inactive.
As for `COC(=O)Nc1nc2ccc(C(=O)c3ccccc3)cc2[nH]1`, the AC50 was 5.62 µM (active).
On the same count and under the same terms, the same measure for `NCCCC(O)(P(=O)(O)O)P(=O)(O)O`: 3.98 µM (active).
In the case of `COc1cc2c(cc1OC)C(=O)C(CC1CCN(Cc3ccccc3)CC1)C2` (stereo not given), the result was inactive.
Regarding `CN1CCN(C(c2ccccc2)c2ccccc2)CC1`, the outcome was inactive.
Same read-out and setting: the same measure for `CC(C)OC(=O)C(C)(C)Oc1ccc(C(=O)c2ccc(Cl)cc2)cc1`: “inactive”.
For the molecule `CCN(CC)CCOC(=O)C1(C2CCCCC2)CCCCC1`, the half-maximal activity concentration (AC50) was 15.8 µM (active).
Take `Cc1ccsc1C(=CCCN1CCC[C@@H](C(=O)O)C1)c1sccc1C`: the outcome was inactive.
Still for that read-out and setting: the same measure for `C[C@@H](O)[C@H]1C(=O)N2C(C(=O)O)=C(S[C@@H]3CN[C@H](CNS(N)(=O)=O)C3)[C@H](C)[C@H]12`: “inactive”.
`Cc1ccc(NC(=O)c2ccc(CN3CCN(C)CC3)cc2)cc1Nc1nccc(-c2cccnc2)n1`: the concentration at half-maximal activity (AC50) is 28.2 µM (active).
On the same count and under the same terms, the same measure for `CC[C@]1(O)C[C@H]2CN(CCc3c([nH]c4ccccc34)[C@@](C(=O)OC)(c3cc4c(cc3OC)N(C=O)[C@H]3[C@@](O)(C(=O)OC)[C@H](OC(C)=O)[C@]5(CC)C=CCN6CC[C@]43[C@@H]65)C2)C1`: 0.112 µM (active).
As for `O=C1c2cccc3c2[C@H](CCC3)CN1[C@@H]1CN2CCC1CC2`, the outcome was inactive.
Consider `CN(C)CCC=C1c2ccccc2CCc2ccccc21`, for which the concentration at half-maximal activity (AC50) is 11.2 µM (active).
As for `Cc1ccccc1C(=O)Nc1ccc(C(=O)N2CCCC(O)c3cc(Cl)ccc32)c(C)c1` (stereo not given), the outcome was inactive.
On the same count and under the same terms, the same measure for `CCC(COC(=O)c1cc(OC)c(OC)c(OC)c1)(c1ccccc1)N(C)C` (stereo not given): “inactive”.
For `C[C@]12CC[C@@H]3c4ccc(O)cc4C[C@@H](CCCCCCCCCS(=O)CCCC(F)(F)C(F)(F)F)[C@H]3[C@@H]1CC[C@@H]2O` (stereo not given in full), the concentration at half-maximal activity (AC50) is 2 µM (active).
In the case of `COCCCOc1cc(C[C@@H](C[C@H](N)[C@@H](O)C[C@H](C(=O)NCC(C)(C)C(N)=O)C(C)C)C(C)C)ccc1OC`, the result was inactive.
With `COc1cc2c(c(OC)c1OC)-c1ccc(OC)c(=O)cc1[C@@H](NC(C)=O)CC2`, the AC50 was 0.316 µM (active).

A further assay can be described thus: qHTS assay for measurement of the activity of small molecule inhibitors on Zika virus induced Caspase-3 activity in human iPSC derived neural progenitor cells (hNPCs) (AID 1224857). Also: nearly all actives have a fitted effect of over 65% in size. The conditions noted are these: hNPCs ZIKV-induced caspase-3/7, Caspase-Glo luminescence, 6 h; series mostly up to 45.7 µM. In a few lines: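 After overnight (16–20 h) culture at 350 cells/well, hNPCs get compound, then ZIKV 2 FFU/cell one hour later. Six hours on, Caspase-Glo 3/7 is added and luminescence measured.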
In the case of `O=C1NCN(c2ccccc2)C12CCN(CC1COc3ccccc3O1)CC2` (stereo not given), the Potency result was “inactive”.
Still for that read-out and setting: the same measure for `CCC1(C2=NCCN2)Cc2ccccc2O1` (stereo not given): “inactive”; for `CN1C(=S)CN=C(c2ccccc2)c2cc(Cl)ccc21`: “inactive”.

A short description of a further assay: qHTS assay for measurement of the activity of small molecule inhibitors on Zika virus induced Caspase-3 activity in human astrocytoma cells (AID 1224859). As to conditions: SNB-19 ZIKV-induced caspase-3/7, luminescence, 6 h; series mostly up to 45.7 µM. In a few lines:
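Inhibition of Zika-induced caspase-3/7 activity: SNB-19 cells, 1 h compound pretreatment, ZIKV 2 FFU/cell for 6 h at 37 C, Caspase-Glo luminescence read-out.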
As to `O=C1NCN(c2ccccc2)C12CCN(CC1COc3ccccc3O1)CC2` (stereo not given), the molecule was classed as inactive.
Still for that read-out and setting: the same measure for `CCC1(C2=NCCN2)Cc2ccccc2O1` (stereo not given): “inactive”.
As to `CN1C(=S)CN=C(c2ccccc2)c2cc(Cl)ccc21`, the call was inactive.
Still for that read-out and setting: the same measure for `CCC(COC(=O)c1cc(OC)c(OC)c(OC)c1)(c1ccccc1)N(C)C` (stereo not given): “inactive”.
Still for that read-out and setting: the same measure for `O=c1oc2ccccc2c(O)c1C(CC(O)c1ccc(-c2ccc(Br)cc2)cc1)c1ccccc1` (stereo not given): “inactive”.

Another assay can be described thus: qHTS assay to identify small molecule inhibitors of chordoma cells - UCH-1 (AID 1259355). Also: nearly all actives have a fitted effect of over 55% in size. As to conditions: UCH-1 chordoma viability, CellTiter-Glo, 48 h, combination; series mostly up to 46.1 µM. An outline of the steps: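 Seed 800 cells per well; incubate overnight at 37 C, 5% CO2. Add test compounds (15 concentrations), then the auranofin–topoisomerase-agent combination. Incubate 48hr, add CellTiter-Glo, wait 30min, read luminescence.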
For orientation: qHTS replaces the single test concentration by a dilution series.
For `O=C1NCN(c2ccccc2)C12CCN(CC1COc3ccccc3O1)CC2` (stereo not given), the Potency result is “inactive”.
The same measure, in the same setting: the same measure for `CCC1(C2=NCCN2)Cc2ccccc2O1` (stereo not given): “inactive”; for `CN1C(=S)CN=C(c2ccccc2)c2cc(Cl)ccc21`: “inactive”.
For the molecule `CCC(COC(=O)c1cc(OC)c(OC)c(OC)c1)(c1ccccc1)N(C)C` (stereo not given), the Potency entry is “inactive”.
Still for that read-out and setting: the same measure for `O=c1oc2ccccc2c(O)c1C(CC(O)c1ccc(-c2ccc(Br)cc2)cc1)c1ccccc1` (stereo not given): “inactive”.

Another assay is described as follows: qHTS assay to identify small molecule inhibitors of chordoma cells - UCH-2 (AID 1259356). As to conditions: UCH-2 chordoma viability, CellTiter-Glo ATP luminescence, 48 h; series mostly up to 46.1 µM.
Regarding `O=C1NCN(c2ccccc2)C12CCN(CC1COc3ccccc3O1)CC2` (stereo not given), the Potency result was “inactive”.
As to `CCC1(C2=NCCN2)Cc2ccccc2O1` (stereo not given), the Potency entry was “inactive”.
Regarding `CN1C(=S)CN=C(c2ccccc2)c2cc(Cl)ccc21`, the Potency result was “inactive”.
The same measure, in the same setting: the same measure for `CCC(COC(=O)c1cc(OC)c(OC)c(OC)c1)(c1ccccc1)N(C)C` (stereo not given): “inactive”.
Still for that read-out and setting: the same measure for `O=c1oc2ccccc2c(O)c1C(CC(O)c1ccc(-c2ccc(Br)cc2)cc1)c1ccccc1` (stereo not given): “inactive”.
